Source: ChEMBL document CHEMBL4513216, “Probing the Open Global Health Chemical Diversity Library for Multistage-Active Starting Points for Next-Generation Antimalarials” (ACS Infect Dis, 2020)
The whole screen tested about 69,000 compounds, of which about 8,600 (12%) showed an effect of 50% or more. Only a selection was taken, and strong results are over-represented in it overall.

test system: Plasmodium berghei; assay: Screen against P. berghei liver stage (PbLuc), transformed with Luciferase, at 10uM; format: functional, HepG2; conditions: tested at 10 uM

Row | Structure (SMILES) | INHIBITION [%]
1 | CC(c1ccco1)N(C(=O)c1cccc(C#N)c1)C1CC1 (centres undefined) | -11
2 | CC(=O)N1CCN(C(=O)NCc2ccccc2Cn2cncn2)CC1 | -56.4
3 | Cc1ncc(C(=O)NCCNc2ncnc3sccc23)s1 | 77.1
4 | O=C(NCC1CC1)[C@@H]1C[C@@H]2CCN(Cc3ccccc3)C[C@H]2O1 | 0.618
5 | O=C(c1cccn1Cc1cccs1)N1CCSCC1 | 9.64
6 | c1cncc(-c2noc(CNc3ncnc4c3CCNCC4)n2)c1 | 8.74
7 | Cn1c(Cn2ccnc2)nnc1C1CCN(C(=O)c2ccncc2)CC1 | -22.1
8 | O=C(Cc1c[nH]c(=O)[nH]c1=O)N1CCCCC1CCc1ccccc1 (centres undefined) | -28
9 | CC(C)[C@@H]1CN(C(=O)NCCc2ccccc2)C[C@H]1NS(=O)(=O)N(C)C | 41.3
10 | Cc1ccc(OCC(O)CN2CCc3c(ncn3C3CC3)C2)cc1 (centres undefined) | 58.5
11 | CC(NC(=O)NCCNc1ncccn1)c1cccs1 (centres undefined) | 56.6
12 | c1cc(CNCC2Cn3nncc3CO2)ccn1 (centres undefined) | 29.8
13 | Cc1nnc(CN2CCCC2c2ccsc2)o1 (centres undefined) | 53.9
14 | CN(Cc1ccccc1)C(=O)CN1CCOC(Cn2cncn2)C1 (centres undefined) | -9.37
15 | COCC(=O)N1CCC(c2noc3nc(C)cc(C(F)(F)F)c23)CC1 | 15.4
16 | CS(=O)(=O)NC1CCCN(C(=O)c2cccnc2)C1 (centres undefined) | -16
17 | CN1CCN(Cc2cnc3n2CCN(CCc2ccccc2)C3)CC1 | -18.2
18 | c1csc(CN2CCc3onc(Cn4cccc4)c3C2)c1 | 2.41
19 | Cc1cc(NC(=O)N(C)CCN2CCN(c3ccccc3)CC2)on1 | 35.5
20 | CN1CC[C@H](c2ccccc2)[C@@H]2[C@H]1CCCCN2C(=O)c1cnccn1 | 57.4
21 | O=C(Cn1cc(C(=O)O)cn1)Nc1c(Cl)cccc1Cl | 22.6
22 | Cc1nn(-c2ccc(C(=O)O)cc2)c2c1C(CC(C)C)SCC(=O)N2 (centres undefined) | 10.6
23 | CCOc1ccc(NC(=O)NCc2cccnc2OCC)cc1 | 13.6
24 | O=C(C1CCOCC1)N1C[C@@H]2CC[C@H]1CN(C1Cc3ccccc3C1)C2 | -59.3
25 | CCNc1cc2c(nn1)CCN(C(=O)c1ccc(-n3cccn3)nc1)C2 | -5.26
26 | O=C(CN1CCCC1c1nc2cc(F)ccc2[nH]1)NCc1ccccn1 (centres undefined) | 50.1
27 | COc1ccccc1OC1(C(=O)O)CCN(c2ncccc2F)CC1 | 30.8

Row | Structure (SMILES) | INHIBITION [%]
28 | O=C([C@H]1CC[C@@H]2[C@@H](CCN2Cc2ccc(F)cc2)O1)N1CCCO1 | -11.6
29 | Cc1nc(CO[C@H]2CN(C(=O)c3ccc[nH]3)[C@@H]3COC[C@H]23)cs1 | 13.1
30 | COCCN1C(=O)CO[C@H]2CN(CCCc3ccccc3)C[C@H]21 | 51.9
31 | CC(C)=CCN1C[C@@H](C(=O)O)C[C@H](C(=O)Nc2ccc(C)nc2)C1 | 28.5
32 | COC1COC2(CCN(Cc3ccccc3Cl)CC2)C1 (centres undefined) | -40.3
33 | CCN(C)C(=O)CCN(C)Cc1cnc(C)s1 | 50.4
34 | CCc1ccc(NC(=O)c2n[nH]c(-n3cnnc3)n2)cc1 | 25.9
35 | CCOCc1ccccc1NC(=O)NC1CCN(CC(F)(F)F)C1 (centres undefined) | 38.3
36 | O=C(NCC1CCOCC1)[C@@H]1C[C@@H]2[C@@H](CCN2Cc2nccs2)O1 | 21.1
37 | O=C(O)C1CN(Cc2cccc(-c3ccccn3)c2)CCO1 (centres undefined) | -1.45
38 | CCCn1nnnc1COC(=O)C1Cc2cc(Cl)ccc2O1 (centres undefined) | 43.5
39 | COc1c(CNCC(O)c2ccccc2)c(C(C)C)nn1C (centres undefined) | 3.73
40 | CC(C)=CCC1(C(=O)O)CCCN(CCC(=O)NC2CC2)C1 (centres undefined) | 61.8
41 | CS(=O)(=O)NCc1nnc2n1CCN(Cc1cccs1)C2 | 34.7
42 | O=C(NCCN1CCCCCC1)c1coc(COc2ccc(F)cc2)n1 | 7.15
43 | COc1ccc(NC(=O)c2ccco2)c(N2CCN(C(C)=O)CC2)n1 | 44
44 | Cc1cc(C)n(C2CCCN(C(=O)CCNc3ncccn3)C2)n1 (centres undefined) | 41.5
45 | CCc1cc(=O)[nH]c(-n2nc(C3CC3)cc2NC(=O)C2CC2)n1 | 91
46 | Cc1ccc(C(=O)NS(=O)(=O)Cc2ccccc2)cc1S(C)(=O)=O | 1.98
47 | CSc1nccn1-c1ccc(C(=O)NCC2CC2)cc1 | 36.1
48 | CN1CCC(NC(=O)c2cc(Br)cc(Cl)c2O)C1=O (centres undefined) | 20
49 | Cn1cnc2ccc(NC(=O)CC3CCN(S(C)(=O)=O)CC3)cc21 | -9.2
50 | COCc1nc(C(=O)N2CCCC2c2cc(C)on2)cs1 (centres undefined) | 0.914
51 | O=C(C1CC1)N1CCc2c(ncnc2NCCc2nc3c(s2)CCC3)C1 | 52.2
52 | CCCOCC(=O)NS(=O)(=O)c1ccc2c(c1)OCCO2 | 18.2
53 | O=C(Cc1ccccn1)N1CCC2(CC1)CC(Oc1ccccn1)CO2 (centres undefined) | 14.2
54 | O=C(NC[C@H]1OC[C@@H]2CCN(C3CCOCC3)C[C@@H]21)c1ccncc1 | 36.2
